PubChem BioAssay (NCATS)
Several values for one entry are separate records, joined by “and”; a condition that tells them apart may be missing. Equal entries are not always repeated. Inconclusive results are not listed. Activity calls are given as the source filed them. Unless noted, calls follow the shape of the dose curve; as a rule, active = well fitted curve in either direction with a large enough effect (not every such curve was filed as active); inconclusive = small, poorly fitted or top-dose-only effect, or another doubt; inactive = flat fitted curve, though single readings scatter.

Tests used:
[1] = AP1 Signaling Pathway (AID 357);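 also: ME-180 reporter cells stimulated with EGF at its EC50 level; % is scaled to controls: 0 for no effect and ±100 for the full control effect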
Outline: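 Titration-series screen for positive or negative modulators of EC50 EGF-induced signaling in ME-180 cells carrying an AP-1-driven beta-lactamase reporter. After 5 hours at 37 degrees Celsius, CCF4 460nm/530nm emission ratio gave %Activity; AC50 values derived.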

[2] = target: Cytochrome P450 1A2 (Homo sapiens) (UniProt P05177); assay: p450-cyp1a2 (AID 410; calls by dose curve; also: potency is read from the fitted curve at half-maximal effect;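 as to activity change, negative = inhibition: -100% = full effect of reference inhibitor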)
Cytochrome P450 1A2 (Homo sapiens), sequence (P05177 whole entry, looked up): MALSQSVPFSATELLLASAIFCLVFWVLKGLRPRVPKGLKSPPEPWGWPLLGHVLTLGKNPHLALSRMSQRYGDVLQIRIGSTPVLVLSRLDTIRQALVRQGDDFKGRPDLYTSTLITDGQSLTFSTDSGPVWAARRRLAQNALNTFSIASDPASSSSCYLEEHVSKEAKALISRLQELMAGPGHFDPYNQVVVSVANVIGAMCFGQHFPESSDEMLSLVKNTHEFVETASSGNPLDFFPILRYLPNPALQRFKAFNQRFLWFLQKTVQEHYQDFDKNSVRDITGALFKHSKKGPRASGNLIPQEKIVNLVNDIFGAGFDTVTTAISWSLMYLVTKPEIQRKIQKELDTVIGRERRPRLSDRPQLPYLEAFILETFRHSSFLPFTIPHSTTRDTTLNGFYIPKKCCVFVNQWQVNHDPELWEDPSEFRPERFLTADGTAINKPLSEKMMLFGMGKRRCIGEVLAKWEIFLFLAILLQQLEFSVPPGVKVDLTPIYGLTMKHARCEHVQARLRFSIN
Outline: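 Luminescent demethylation readout: Luciferin-ME (100uM, equal to Km) turned over by 20nM CYP1A2 for 60 min at room temperature after NADPH regeneration addition, following 10 min compound preincubation. Normalization used 57 uM furafylline as full inhibition.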

[3] = Stat Signaling Pathway (AID 446);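 also: ME-180 cervical cancer cells given 40 pM IL-6 alongside compound; SIE-controlled beta-lactamase reporter measured as 460/530 nm FRET emission ratio; % is scaled to controls: 0 for no effect and ±100 for the full control effect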
Outline: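 FRET read-out (405 nm excitation, 460/530 nm emission) of a beta-lactamase reporter under a STAT-inducible element in ME-180 cervical carcinoma cells. Cells with compound receive 40 pM IL-6 for 5 h. Values are normalised to AC90 stimulation and AC90 JAK-inhibitor controls.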

[4] = target: Glucocorticoid receptor (Homo sapiens) (UniProt P04150); assay: GR-GFP Redistribution (AID 450;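 active = compounds whose dose series gives a full or clear partial fitted curve of increased nuclear translocation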; also: potency is read from the fitted curve at half-maximal effect); conditions: U2OS GR-GFP nuclear translocation, laser cytometry, 2 h
Glucocorticoid receptor (Homo sapiens), sequence (P04150 whole entry, looked up, the tested form may be a part): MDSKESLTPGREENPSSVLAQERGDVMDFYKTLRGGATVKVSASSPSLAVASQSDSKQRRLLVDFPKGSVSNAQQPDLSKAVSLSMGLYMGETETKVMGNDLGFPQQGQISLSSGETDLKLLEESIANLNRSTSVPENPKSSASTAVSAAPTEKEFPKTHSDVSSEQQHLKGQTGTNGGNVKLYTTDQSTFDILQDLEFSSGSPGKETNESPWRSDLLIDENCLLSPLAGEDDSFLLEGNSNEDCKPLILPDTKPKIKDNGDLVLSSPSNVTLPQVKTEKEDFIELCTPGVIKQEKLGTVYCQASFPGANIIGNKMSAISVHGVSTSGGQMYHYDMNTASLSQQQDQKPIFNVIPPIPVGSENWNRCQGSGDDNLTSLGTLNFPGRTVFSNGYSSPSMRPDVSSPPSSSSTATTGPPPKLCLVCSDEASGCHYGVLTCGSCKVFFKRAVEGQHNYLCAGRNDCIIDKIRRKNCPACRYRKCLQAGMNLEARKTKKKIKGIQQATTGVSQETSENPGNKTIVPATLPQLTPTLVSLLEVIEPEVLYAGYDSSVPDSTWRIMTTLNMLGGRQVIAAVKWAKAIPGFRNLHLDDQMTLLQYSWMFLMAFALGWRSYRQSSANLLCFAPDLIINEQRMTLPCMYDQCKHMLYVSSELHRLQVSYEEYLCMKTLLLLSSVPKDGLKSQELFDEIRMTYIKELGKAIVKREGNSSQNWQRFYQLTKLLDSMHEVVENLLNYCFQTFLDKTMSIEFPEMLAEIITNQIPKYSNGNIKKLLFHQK

[5] = target: Glucocorticoid receptor (Homo sapiens) (UniProt P04150); assay: GR-EFC Redistribution (AID 451; calls by dose curve; also: potency is read from the fitted curve at half-maximal effect); conditions: CHO-K1 GR-EFC translocation, beta-gal luminescence, 2 h
Outline: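 CHO-K1 cells stably expressing nuclear-localized β-gal enzyme acceptor and GR fused C-terminally to the enzyme donor fragment; ligand-driven nuclear translocation restores β-gal by complementation. Compounds titrated up to 46 uM final, 2 h at 37 °C; luminescence read.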

[6] = NFAT Signaling Pathway (AID 444); conditions: Jurkat NFAT-bla M1, carbachol, beta-lactamase ratio, 5 h; at 17.2 µM (top of the series) unless noted;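 also: carbachol stimulus at about its EC50 of 1 µM final; % is scaled to controls: 0 for no effect and ±100 for the full control effect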
Outline: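 Jurkat cells carrying an NFAT-driven β-lactamase reporter and co-transfected muscarinic M1 receptor were treated with compound plus carbachol (1 uM final, an EC50 level) for 5 h at 37 °C. CCF4 loading followed for 1 h at RT; 460/530 nm ratio gave %activity.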

[7] = target: Mitogen-activated protein kinase 10 (Mus musculus) (UniProt Q61831); assay: JNK3 AlphaScreen Assay (AID 530);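 also: kinase came from lysate of stimulated human HepG2 cells; signal reports phosphorylation of biotinylated GST-cJun 1-79 at Ser73 with 10 µM ATP; % is scaled to controls: 0 for no effect and ±100 for the full control effect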
Outline: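 Phosphorylation of biotinylated GST-cJun(1-79) at Ser73 is measured by AlphaScreen proximity luminescence. Enzyme is JNK3 in HepG2 lysates activated with interleukin-1beta and tumor necrosis factor alpha; ATP is 10 uM final.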

[8] = Cell Viability - BJ (AID 421; calls by dose curve;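 also: potency is read from the fitted curve at half-maximal effect; cells exposed to compound for 40 hours at 37 °C before readout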); conditions: BJ fibroblast viability, qHTS
Outline: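 Cytotoxicity as drop in intracellular ATP (CellTiter-Glo, 20 min RT) after 40 hr compound exposure of BJ fibroblasts at 37 °C. Titrations scaled between DMSO and 100 uM tamoxifen, Hill-fitted for AC50.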

[9] = Cell Viability - Jurkat (AID 426;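 active = dose-dependent loss of cell ATP signal giving a full or clear fitted curve, ranked by lower potency value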; also: potency is read from the fitted curve at half-maximal effect); conditions: qHTS
Outline: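 Cytotoxicity taken as drop in cellular ATP (CellTiter-Glo luminescence, 20 min room temperature) after 40 hr, 37C treatment of 5000 Jurkat Clone E6-1 cells per well; concentration-response fitted with Hill equation for AC50.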

[10] = Cell Viability - Hek293 (AID 427;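 active = compounds whose dose-response curve shows a full or clear partial loss of cell viability, called from curve shape rather than a numeric limit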;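 also: potency is read from the fitted curve at half-maximal effect; cells exposed to compound for 40 hours at 37 °C before reading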); conditions: qHTS
Outline: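 Luminescent ATP content (CellTiter-Glo, 20 min at room temperature) was measured after a 40 hr, 37 °C compound exposure of HEK293 cells. AC50 values came from Hill-equation fits of qHTS concentration-response data normalized to DMSO and 100 uM tamoxifen.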

[11] = Cell Viability - MRC5 (AID 434; calls by dose curve;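 also: potency is read from the fitted curve at half-maximal effect; potency reflects cytotoxicity seen as loss of intracellular ATP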); conditions: MRC5 lung fibroblast viability, qHTS
Outline: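 Decrease in intracellular ATP, quantified by luciferase light output, reflects compound toxicity toward MRC5 cells exposed for 40 hr in complete culture medium. Concentration-response curves, scaled between DMSO and 100 uM tamoxifen, gave AC50 values.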

[12] = Cell Viability - SK-N-SH (AID 435; calls by dose curve; also: potency is read from the fitted curve at half-maximal effect); conditions: SK-N-SH neuroblastoma cell viability qHTS
Outline: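 Human neuroblastoma line, 40 h exposure at 37 °C, ATP quantified via luciferase luminescence; DMSO and 100 uM tamoxifen define 0 and 100% inhibition for AC50 fitting.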

[13] = Cell Viability - N2a (AID 540; active = well fitted curve in the direction sought with a large enough effect; an effect the other way counts as inactive or inconclusive;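 also: plate controls were DMSO alone for no effect and tamoxifen control for full effect; nearly all actives have a fitted effect of over 45% in size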)
Outline: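 CellTiter-Glo ATP luminescence, read 20 min after reagent at room temperature, reported viability following 40 h compound treatment at 37 °C. N2a mouse neuroblastoma cells seeded 1500/well; Hill equation gave AC50.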

[14] = Cell Viability - NIH 3T3 (AID 541; active = well fitted curve in the direction sought with a large enough effect; an effect the other way counts as inactive or inconclusive;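 also: plate controls were DMSO alone for no effect and tamoxifen positive control for full effect; nearly all actives have a fitted effect of over 25% in size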); conditions: NIH 3T3 cell viability, qHTS; activity change, negative = cytotoxicity: at 92.2 µM (top of the series)
Outline: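 Intracellular ATP (CellTiter-Glo luminescence, 20 min at room temperature) measured after 40 hr compound exposure at 37 °C of 1000 NIH 3T3 mouse fibroblasts/well in complete medium; AC50 derived by Hill-equation modelling of qHTS concentration-response curves.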

[15] = Cell Viability - HUV-EC-C (AID 542; active = well fitted curve in the direction sought with a large enough effect; an effect the other way counts as inactive or inconclusive; also: % is scaled to controls: 0 for no effect and ±100 for the full control effect; nearly all actives have a fitted effect of over 35% in size)
Outline: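 CellTiter-Glo luminescence measured ATP loss in HUV-EC-C cells (1000/well) after 40 hr compound exposure at 37 °C, in complete culture medium. Concentration-response data were Hill-fitted to give AC50.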

[16] = Cell Viability - H-4-II-E (AID 543; active = well fitted curve in the direction sought with a large enough effect; an effect the other way counts as inactive or inconclusive; also: % is scaled to controls: 0 for no effect and ±100 for the full control effect; nearly all actives have a fitted effect of over 35% in size)
Outline: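 CellTiter-Glo luminescence (intracellular ATP) measured after 40 h compound exposure at 37 °C in H-4-II-E rat hepatoma cells seeded at 1500/well. Values are AC50s fitted with the standard Hill equation.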

[17] = Cell Viability - SH-SY5Y (AID 544; active = well fitted curve in the direction sought with a large enough effect; an effect the other way counts as inactive or inconclusive;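 also: 0% = DMSO alone and -100% = 100 µM tamoxifen; nearly all actives have a fitted effect of over 55% in size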); conditions: SH-SY5Y neuroblastoma cell viability; viability change, negative = cytotoxic: at 92.2 µM (top of the series)
Outline: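 Cytotoxicity measured via ATP-dependent luciferase luminescence (CellTiter-Glo) following 40 h, 37 °C exposure of 1500 SH-SY5Y cells per well. Concentration-response data were fitted with the standard Hill equation to give AC50.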

[18] = Cell Viability - Renal Proximal Tubule (AID 545; active = well fitted curve in the direction sought with a large enough effect; an effect the other way counts as inactive or inconclusive;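 also: 0% = DMSO only and -100% = 100 µM tamoxifen; nearly all actives have a fitted effect of over 40% in size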)
Outline: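 In this qHTS format, normal rat kidney-derived proximal tubule cells in complete culture medium receive compound titrations, then sit 40 hours at 37 °C before luciferase-based ATP quantitation; potency is reported as AC50 from concentration-response curves.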

[19] = Cell Viability - Mesenchymal (AID 546; active = well fitted curve in the direction sought with a large enough effect; an effect the other way counts as inactive or inconclusive;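 also: cells exposed to compound for 40 hours before reading; 0% = DMSO only and -100% = 100 µM tamoxifen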)
Outline: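 In this qHTS cytotoxicity format, glomerulus-derived human mesenchymal kidney cells received compound for 40 hr, then luciferase-based ATP quantitation. Concentration-response data were fitted with the Hill equation.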

CN(C)CCC[C@@]1(c2ccc(F)cc2)OCc2cc(C#N)ccc21
inactive: outcome [1] | Potency [2] | outcome [3] | Potency [4] > 46 µM | Potency [5] > 46 µM

NC(N)=NCc1cccc(I)c1
inactive: outcome [1] | activity change, negative = inhibition [6] -11.1% [at 38 µM] | outcome [3] | Potency [4] > 46 µM | Potency [5] > 46 µM | Potency [7]
active: Potency [2] 12.6 µM

COc1cc(N)c(Cl)cc1C(=O)NC1CCN(Cc2ccccc2)CC1
inactive: outcome [1] | activity change, negative = inhibition [6] -14.7% | outcome [3] | Potency [4] > 20.6 µM | Potency [5] > 20.6 µM | Potency [7]
active: Potency [2] 12.6 µM

COc1ccc(C(=O)c2ccccc2)c(O)c1
inactive: outcome [1] | Potency [8] > 92 µM | Potency [9] > 92 µM | Potency [10] > 92 µM | Potency [11] > 92 µM | Potency [12] > 92 µM | activity change, negative = inhibition [6] -6.2% | outcome [3] | Potency [4] > 20.6 µM | Potency [5] > 20.6 µM | Potency [7] | Potency [13] | activity change, negative = cytotoxicity [14] -13.4% | outcome [15] | Potency [16] | viability change, negative = cytotoxic [17] -8.89% | outcome [18] | outcome [19]
active: Potency [2] 1.58 µM

CC(=O)O[C@]1(C(C)=O)CC[C@H]2[C@@H]3C=C(Cl)C4=CC(=O)CC[C@]4(C)[C@H]3CC[C@@]21C
inactive: outcome [1] | activity change, negative = inhibition [6] -29% | outcome [3]

CC(C)(C)NC[C@H](O)COc1cccc2c1CCCC2=O
inactive: outcome [1] | Potency [2] | activity change, negative = inhibition [6] -6.3% and -2.31% | outcome [3] | Potency [4] > 20.6 µM | Potency [5] > 20.6 µM | Potency [7]

CCCN(CCC)S(=O)(=O)c1ccc(C(=O)O)cc1
inactive: outcome [1] | Potency [2] | Potency [8] > 92 µM | Potency [9] > 92 µM | Potency [10] > 92 µM | Potency [11] > 92 µM | Potency [12] > 92 µM | activity change, negative = inhibition [6] 1.18% and -1.81% | outcome [3] | Potency [4] > 20.6 µM | Potency [5] > 20.6 µM | Potency [7] | Potency [13] | activity change, negative = cytotoxicity [14] -2.58% | outcome [15] | Potency [16] | viability change, negative = cytotoxic [17] -4.3% | outcome [18] | outcome [19]
